Data from PubChem BioAssay AID1159580 (chemical genetic matrix, 2015).
About 2,000 (36%) of roughly 5,500 compounds were called active. About 18% were inconclusive and are not listed. No stated cut-off is given here; in the data, active means normalized growth mostly below about 0.91 (no sharp cut-off); inconclusive means no clear call, values can overlap the other calls; inactive means mostly above about 0.92. Some of the results follow.

Test: chemical genetic growth profiling, strain panel (AID 1159580);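 further: tested at 20 µM; growth read once vehicle control cultures reached saturation at 30 °C; 1 = growth at the plate median or of vehicle wells; lower values mean less growth of the strain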
Conditions: S. cerevisiae deletion strains, growth OD

Measured: normalized growth

O=C1CCc2ccc(OCCCCN3CCN(c4cccc(Cl)c4Cl)CC3)cc2N1
inactive: locus YHR030C, strain SLT2, active compounds read low 1.03 | locus YHR079C, strain IRE1, active compounds read low 0.961 | locus YJL095W, strain BCK1, active compounds read low 0.955 | locus YJR066W, strain TOR1, active compounds read low 0.927 | locus YLR113W, strain HOG1, active compounds read low 0.959 | locus YNL183C, strain NPR1, active compounds read low 0.894 | locus YOR231W, strain MKK1, active compounds read low 0.97 | locus YPL256C, strain CLN2, active compounds read low 0.975
